In PubChem BioAssay AID743455 (The Scripps Research Institute Molecular Screening Center, 2014) one finds IC50 data, which are given here for 13 compounds.

The other results are listed elsewhere or left out. Calls of active or inactive are those of the source.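 Rule for the calls: active = IC50 at or below 10 µM; inactive = IC50 above 10 µM.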

The nature of the assay: 535nm fluorescence optical interference, dose response, artefact control for HGIII-sPLA2 inhibitor project, biochemical, QFRET (AID 743455). Conditions: BODIPY FL product fluorescence interference, cell-free.
In general, IC50 refers to the concentration at which inhibition is half-maximal. As to `CC(C)CC(=O)NC(=S)NNC(=O)c1cccc([N+](=O)[O-])c1`, the IC50 was > 122 µM (inactive).
In the case of `Cn1cc(Cl)c(C(=O)NNC(=S)Nc2cccc(Cl)c2)n1` it was > 122 µM (inactive); in that of `Cc1cccc(-n2cnc(C(=O)NNC(=S)Nc3ccccc3)c2)n1`, > 122 µM (inactive).
As to `COc1ccc2c(c1)c(=Cc1ccc(N(C)C)cc1)c1cc(-c3ccccc3)[n+](C)n12`, the IC50 was > 122 µM (inactive).
For `COc1ccc(C(=O)NC(=S)NNC(=O)c2c(-c3ccccc3)noc2C)cc1` the value was > 122 µM (inactive).
With `O=C1C(=O)N(Cc2ccc(-c3ccsc3)cc2)c2ccc(OC(F)(F)F)cc21`, the IC50 was > 122 µM (inactive).
In the case of `O=C(N/N=C/c1cc(Cl)cc([N+](=O)[O-])c1O)C(O)(c1ccccc1)c1ccccc1` it was > 122 µM (inactive).
On to `Cc1ccc2sc(NNC(=O)c3ccc4c(c3)OCCO4)nc2c1C`, for which the IC50 is > 122 µM (inactive).
In the case of `COc1ccc(Cl)cc1C(=O)NNC(=S)NC1CCCC1` it was > 122 µM (inactive); in that of `C/C(=N\NC(=S)Nc1ccc(C)cc1)c1cc2ccccc2o1`, > 122 µM (inactive); in that of `O=C(NNC(=S)Nc1ccc(Br)cc1Cl)c1ccco1`, > 122 µM (inactive).
For `O=C(NNC(=S)Nc1ccc(F)cc1)[C@H]1C[C@@H]1c1ccccc1` the value was > 122 µM (inactive); for `O=C(NNC(=S)NC1CCCCC1)c1ccccc1Cl`, > 122 µM (inactive).
